# FLuc modulator: counter-screen for miR-21 project: firefly luciferase inhibitors or activators; P08659; purified FLuc, Km substrates, luminescence inhibition; Potency, µM (titrated, usually from 57.5 µM), most hits filed as inhibitors; 6.9% of 360,000 active; AID 588342; further: nearly all actives have a fitted effect of over 55% in size
# Target sequence (P08659 whole entry, looked up): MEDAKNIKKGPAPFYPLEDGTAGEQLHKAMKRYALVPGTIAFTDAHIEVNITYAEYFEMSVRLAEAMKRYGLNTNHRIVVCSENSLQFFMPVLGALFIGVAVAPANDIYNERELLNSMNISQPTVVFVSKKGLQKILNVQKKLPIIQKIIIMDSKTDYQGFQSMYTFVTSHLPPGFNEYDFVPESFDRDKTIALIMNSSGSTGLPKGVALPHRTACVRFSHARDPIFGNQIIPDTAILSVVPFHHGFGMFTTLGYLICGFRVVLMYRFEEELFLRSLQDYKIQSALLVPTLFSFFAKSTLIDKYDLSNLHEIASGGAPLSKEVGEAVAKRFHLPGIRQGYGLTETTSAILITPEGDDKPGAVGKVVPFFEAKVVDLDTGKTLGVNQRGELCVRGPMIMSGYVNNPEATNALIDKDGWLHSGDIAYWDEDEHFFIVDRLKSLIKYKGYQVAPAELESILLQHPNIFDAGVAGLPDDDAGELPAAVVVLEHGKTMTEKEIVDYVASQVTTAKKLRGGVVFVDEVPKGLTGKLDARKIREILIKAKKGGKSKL
#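 Biochemical qHTS of compounds, final roughly 60 µM downward over six points, against 10 nM purified firefly luciferase using Km concentrations of substrates (10 uM D-luciferin, 10 uM ATP) in Tris acetate pH 7.5 buffer; luminescence output.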
# SMN2 splice enh: enhancers of SMN2 splice variant expression; HEK293 SMN2-luciferase splicing reporter, luminescence, 30-36 h; Potency, µM (highest dose often 46.1 µM), actives largely listed as activators; 2.8% of 210,000 active; further: nearly all actives have a fitted effect of over 55% in size
#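 qHTS luciferase splicing reporter: luminescence rises when SMN2 exon 7 is included in transfected HEK293 cells. Compound exposure lasted 30-36 h at 37C, with 4.5 mM final sodium butyrate as control, followed by a ONE-Glo read.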
# Rab9 prom act: activators of Rab9 promoter; Huh7 Rab9 promoter-luciferase reporter, luminescence, 24 h; Potency, µM (doses to about 9.22 µM), usual class: activators; 2.8% of 320,000 active; further: nearly all actives have a fitted effect of over 60% in size
#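 Luminescence from Amplite-detected luciferase (10 minutes, ambient) reports Rab9 promoter activation. Before that, stable Rab9-luciferase Huh7 cells (1500/well, reduced-serum OP-MEM I plus 10% FBS) were exposed to compound for 24 hours at 37C.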
# uPA generation: cell surface uPA generation inhibition | cell surface uPA generation assay, qHTS | Potency, µM (doses to about 38.3 µM), hits mostly inhibitors | 0.31% of 330,000 active; active means well fitted inhibition curve with a large enough effect; inconclusive means small, poorly fitted or top-dose-only effect; inactive means no such curve, though single readings can be large or run the other way; tested in mouse RAW 264.7 cells; further: nearly all actives have a fitted effect of over 55% in size
# ELG1 genotox: genotoxicity induction in ELG1-luciferase HEK293T cells; HEK293T ELG1-luciferase reporter, luminescence, 16 h; 1.3% of 330,000 active; Potency, µM (series often up to 46 µM), usual class: activators; further: nearly all actives have a fitted effect of over 60% in size
#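 Genotoxic stress is detected as increased luminescence from luciferase-tagged ELG1 in HEK293T cells, measured with ONE-Glo after a 16 hr treatment at 37 °C.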
# NPC1 prom act: activators of NPC1 promoter; Huh7 NPC1 promoter luciferase reporter, 24 h; 2.4% of 320,000 active; Potency, µM (series often up to 9.22 µM), actives largely listed as activators; further: nearly all actives have a fitted effect of over 60% in size
#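 Luminescence read-out of NPC1 promoter-driven luciferase in stably transfected Huh7 cells; compounds delivered in DMSO and left 24 h at 37C, 5% CO2, qHTS titration format.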
# A number is an active result; . = inactive; ? = inconclusive; / = no result given; [ ] = dose if it differs, or a comment. Shown are actives, neighbours in structure and some others; about 7.3% of the full set was active somewhere. Unless noted, the call rests on the fitted dose curve; in most records, active means well fitted curve in the direction sought with a large enough effect; inconclusive means small, poorly fitted or top-dose-only effect, or another doubt; inactive means no such curve, though single readings can be large; an effect the other way counts as inactive or inconclusive.
SMILES,FLuc modulator,SMN2 splice enh,Rab9 prom act,uPA generation,ELG1 genotox,NPC1 prom act
COc1ccc(CCNC(=O)CCn2c(=O)c3ccccc3n(CC(=O)Nc3ccc(C)cc3C)c2=O)cc1OC,.,.,/,/,/,/
Cc1ccc(Cl)cc1NC(=O)c1sc(-n2nc(C)c(Cc3ccc4c(c3)OCO4)c2C)nc1C,.,/,/,/,/,/
CCn1nc(-c2ccccc2)c(-c2ccccc2)c(C(=O)Nc2ccc(NC(C)=O)cc2)c1=O,.,.,/,/,/,/
COc1ccccc1-c1nn2c(=O)cc(C)nc2s1,?,?,?,.,?,.
COc1cccc(-c2nc(SCC(=O)Nc3nc(-c4ccccc4)c(C)s3)[nH]c(=O)c2C#N)c1,?,/,.,.,.,.
COc1ccc(CN(C(=O)Nc2cc(C)ccc2C)C2CCN(C(C)=O)CC2)cc1,.,/,/,/,/,/
COc1ccc(C(=O)COC(=O)c2ccc3c(c2)OCCO3)c(OC)c1,12µM,/,.,.,.,.
Cc1ccccc1NC(=S)NNC(=O)c1ccncc1,.,.,.,.,.,.
Cc1ccc2nc(-c3ccc(N4C(=N)SC5CS(=O)(=O)CC54)cc3)sc2c1 (centres undefined),8.49µM,/,2.82µM,.,?,?
COc1ccc(/C=C/C2=CCN(Cc3ccc(OC)cc3)CC2)cc1,.,.,.,.,.,.
O=C(NCc1ccccc1Cl)c1ccc(NC(=O)N2CCSc3ncccc32)cc1,.,/,/,/,/,/
CCOC(=O)c1cccc(NC(=O)c2cc3sccc3n2Cc2ccc(Cl)cc2)c1,.,.,/,/,/,/
O=[N+]([O-])c1ccc(N/N=C/c2ccc[nH]2)cc1,?,.,.,.,.,.
CC(C)C/C(O)=C/c1nc2cc(Cl)ccc2oc1=O,.,.,.,1.41µM,.,.
Cc1c(C(=O)NC2=NCCS2)oc2ccccc12,3.01µM,2.82µM,?,/,?,?
COc1ccccc1NC(=O)Nc1ccc(-n2ccc(C(F)(F)F)n2)cc1,10.7µM,/,2.82µM,.,.,?
C/C(=C\C(=O)c1cccnc1)Nc1ccc(O)cc1,17µM,.,?,.,16µM,?
COc1ccc(NC(=O)N2CCc3ccccc32)cc1,1.69µM,3.16µM,0.398µM,.,?,0.631µM
C=CCn1c(SCC(=O)Nc2cccc(S(=O)(=O)N(C)c3ccccc3)c2)nnc1C1CC1,.,/,.,.,.,.
O=c1cc(-c2ccccc2)[nH]n1-c1nc2ccccc2s1,17µM,.,.,.,.,.
C=C(c1ccccc1)c1ccc(N(C)C)cc1,?,/,.[1.84 µM],.,.,.
Cc1ccc(CNC(=O)C(=O)NCC(c2cccnc2)N2CCN(c3ccccc3F)CC2)cc1 (centres undefined),.,/,/,/,/,/
CN(C)CCN1C(=O)CC[C@]2(C)C1=CC[C@@H]1[C@@H]2CC[C@]2(C)[C@H]1CC[C@]2(C)O,/,.[9.22 µM],/,/,/,/
COC(=O)C1C(=O)c2c([nH]c(C(=O)OCCOC(C)C)c2C)CC1C (centres undefined),13µM,.,?,.,?,.
C=Cc1ccc(COc2ccc3oc(-c4ccccc4)c(C(=O)OCC)c3c2)cc1,.,.,/,/,/,/
SMILES,FLuc modulator,SMN2 splice enh,Rab9 prom act,uPA generation,ELG1 genotox,NPC1 prom act
O=C(c1ccccc1-c1nc(-c2ccccc2)no1)N1CCCC1,26.9µM,?,.,.,.,.
Cc1cccc(NC(=O)COc2ccc(Br)cc2)n1,24µM,.,.,/,.,.
Cc1ccccc1-c1nc2ccccc2o1,8.5µM,.,.,.,.,.
CC(=O)c1ccc(Nc2nc3c(S(=O)(=O)c4ccccc4)nnn3c3ccc(Cl)cc23)cc1,.,.,/,/,/,/
O=C(c1cn(-c2ccccc2)nc1-c1cccs1)N1CCN(c2ccc(F)cc2)CC1,13µM,/,.,.,.,.
COc1ccccc1CCNC(=O)C(=O)NCC(c1ccco1)S(=O)(=O)c1cccs1 (centres undefined),.,/,/,/,/,/
Cc1ccc(NC(=O)NC2CCCCCCC2)cc1,7.57µM,/,2.24µM,.,?,1.26µM
CCc1ccc(C(=O)/C=C/c2cnn(C)c2C)s1,0.601µM,12.6µM,3.55µM,.,13µM,3.98µM
CCOC(=O)c1ccc2[nH]c(C)c(C)c2c1,/,/,/,.,/,/
COC(=O)/C(C)=C/CC12OC(C)(C)C3CC(C=C4C(=O)c5cc6c(c(CCC(C)(C)Cl)c5OC431)OC1(C)CCC(=C(C)C)C6C1)C2=O (centres undefined),/,.,/,/,/,/
Cn1c(=O)c2c(nc(NCCCCO)n2Cc2ccccc2Cl)n(C)c1=O,.,.,/,/,/,/
Clc1cc(Cl)c(OCc2nc(-c3ccccn3)no2)cc1Cl,1.3µM,11µM,0.71µM,.,?,1.1µM
COc1cccc(/C=N/Nc2ccc(C(=O)O)cc2)c1O,0.19µM,.,.,?,.,.
COc1ccc(NC(=O)C2Cc3ccccc3O/C2=N\O)cc1 (centres undefined),?,/,.,.,?,.
CCCOc1ccc(-c2nc(SCC(=O)c3ccc(Cl)cc3)n[nH]2)cc1,.,.,/,/,/,/
O=C(COc1cccc(NC(=O)c2ccccc2)c1)c1ccccc1,15µM,/,.,.,.,.
O=C(CSc1ncnc2ccccc12)c1ccco1,3µM,/,3.2µM,.,?,3.2µM
O=C(CNc1ccccc1C(=O)O)c1ccccc1,19µM,/,?,.,.,.
O=C(OCC(=O)N1CCN(C(=O)c2ccco2)CC1)c1cn(-c2ccccc2)nc1-c1ccccc1,17µM,.,.,.,.,.
COc1cccc(C(=O)NC2=NCCS2)c1OC,?,?,?,/,?,.
CCOc1c2ccc(C(=O)NCCc3cccs3)cc2nn1CC,23.9µM,14.1µM,3.55µM,.,?,?
O=C1Nc2ccccc2C1(O)C/C(=N/O)c1ccccc1 (centres undefined),.,.,.,.,.,.
Cc1ccc(N=Nc2c(C)[nH]n(C(N)=S)c2=O)cc1C,3.79µM,10µM,3.55µM,.,?,3.55µM
COc1ccc2[nH]c3c(c2c1)CCNC3C1CC=C(C)CC1 (centres undefined),.,/,.,2.82µM,.,.
COc1ccc2c(c1OC)C(=O)N1N=C(c3ccc(Cl)cc3)CC21 (centres undefined),?,.,.,.,.,.
SMILES,FLuc modulator,SMN2 splice enh,Rab9 prom act,uPA generation,ELG1 genotox,NPC1 prom act
O=C(COC(=O)c1ncc(Cl)c(Cl)c1Cl)c1ccc(Cl)s1,12µM,.,.,.,.,.
COc1ccc(Br)cc1C(=O)Nc1ccc(O)cc1,?,28µM,.,.,.,.
CCc1cccc(C)c1NC(=O)CCCn1c(C)c2cnn(-c3ccccc3)c(=O)c2c1C,.,.,/,/,/,/
COc1c(C(=O)Nc2ccc(Br)cn2)ccc2ccccc12,5.36µM,/,?,.,?,.
Cc1[nH]n(-c2cccc([N+](=O)[O-])c2)c(=O)c1-c1ccccc1,?,.,.,.,.,.
COc1ccc2c(c1)O[C@H](c1ccc3c(c1)OCO3)[C@@H](OC(=O)NS(=O)(=O)c1ccc(C)cc1)C2=O,/,.,/,/,/,/
CCOC(=O)C1(Cc2cccc(OC)c2)CCCN(C(=O)c2ccc(OC)o2)C1 (centres undefined),12µM,/,2.5µM,.,?,?
CCCN1C(=O)c2[nH]nc(-c3ccc(F)cc3)c2C1c1ccc(O)c(OCC)c1 (centres undefined),.,.,/,/,/,/
O=C1OC2(c3cc(Br)c(O)c(Br)c3Oc3c2cc(Br)c(O)c3Br)c2c(Cl)c(Cl)c(Cl)c(Cl)c21,/,.,/,/,/,/
NC(=O)c1ccccc1NCC(=O)c1ccc(Cl)cc1,?,/,.,.,.,.
